The record followed here is PubChem BioAssay AID2810 (NMMLSC, 2010).

The structures appear in SMILES notation. Hit rate of the full screen: of about 1,200 compounds, about 65 (5%) were called active. The sample holds actives, similar compounds and a random draw of the others, so the mix is not that of the screen.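 The calls were made as follows: active = at either tested dose, response and 90th-percentile vesicle-stain brightness of CD8 cells under set limits and under 9% cells vesicle-bound; inactive = the rest.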

A short description of this test: modulators of CD8 T cell-vesicle binding, confirmation, cherry-picked primary hits, two concentrations (AID 2810).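 As to all read-outs here: lower values mean blocking of vesicle binding.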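 As to percent response (vesicle binding): ratio of mean FL2 vesicle stain of CD8+ cells to that row's control.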 As to conditions: 2C CD8+ T cell-vesicle binding, flow cytometry; for double positive events: CD8+/vesicle+ events.
Setting [1] is: at 15.4 µM, stronger effect = lower value.

In the case of `CC1CCN(S(=O)(=O)c2csc(C(=O)Nc3ccccc3)c2)CC1`, the double positive events came to 33.2% (at 7.7 µM) and 23.8% under setting [1]. Also, the percent response (vesicle binding) is 579% (inactive) under setting [1] and 415% (response, at 7.7 µM).
For `COCC(C)NC(=O)CSc1nc2cc(S(=O)(=O)N3CCCCC3)ccc2o1` (configuration not stated) the same measures were 13.5%, 13.6%, 131% (inactive) and 364%.
For `COc1ccc(Br)cc1CN(C)C(=O)c1ccc2c(c1)NC(=O)C(C)S2` (configuration not stated), the double positive events is, setting by setting: (at 7.7 µM) 38.9%; under setting [1], 17.5%. Moreover, the percent response (vesicle binding) is 221% (inactive) under setting [1] and 368% (response, at 7.7 µM).
The corresponding values for `Cc1cccc(NC(=O)C2CCN(S(=O)(=O)c3c(C)[nH]c(=O)[nH]c3=O)CC2)c1` are 9.4%, 12.6%, 434% (inactive) and 330%.
As to `O=C(CN1C(=O)COc2ccc(S(=O)(=O)N3CCCC3)cc21)NC1CC1`, the double positive events is 21.1% (at 7.7 µM) and 16.7% under setting [1]. In addition, the percent response (vesicle binding) by setting is: under setting [1], 459% (inactive); (response, at 7.7 µM) 268%.
As for `Cc1ccc(C(=O)NC2CCCc3c2cnn3-c2ccc(F)cc2F)cn1` (configuration not stated), the double positive events reads like this: (at 7.7 µM) 33.7%; under setting [1], 15%. For the same compound, the percent response (vesicle binding) is, setting by setting: under setting [1], 329% (inactive); (response, at 7.7 µM) 658%.
The corresponding values for `COC(=O)CN1C(=S)N(C)C(=O)C1CC(=O)Nc1ccccc1` (configuration not stated) are 18.9%, 12.8%, 120% (inactive) and 896%.
For `O=C(Nn1cnc2ccccc2c1=O)C1CCCCC1` the same measures were 29.6%, 14.2%, 212% (inactive) and 255%.
For the compound `COc1ccc([C@H]2CC(=O)C=C(c3cccc(Cl)c3)C2)cc1`, the double positive events came to 37.2% (at 7.7 µM) and 4.7% under setting [1]. The percent response (vesicle binding) is 129% (inactive) under setting [1] and 315% (response, at 7.7 µM).
The corresponding values for `O=C(Cc1cccc(NC(=O)C2CCCN(C(=O)C3CC3)C2)c1)Nc1cccc(C(=O)N2CCCC2)c1` (configuration not stated) are 25%, 13.2%, 338% (inactive) and 438%.
Take `O=C(NCc1cccnc1)C(=O)NCC(c1ccco1)N1CCN(c2ccccc2)CC1` (configuration not stated): the double positive events by setting is: (at 7.7 µM) 20.2%; under setting [1], 6.1%. For the same compound, the percent response (vesicle binding) was 135% (inactive) under setting [1] and 202% (response, at 7.7 µM).
As to `COc1ccc([C@H]2CC(=O)C=C(c3ccc4c5c(cccc35)CC4)C2)cc1`, the double positive events (at 7.7 µM) amounted to 6.5% and the double positive events under setting [1] worked out at 29.8%. Besides, the percent response (vesicle binding) runs as follows: under setting [1], 626% (inactive); (response, at 7.7 µM) 271%.
Turning to `CCOc1ccccc1NC(=O)C(OC(=O)c1ccccc1O)c1ccccc1` (configuration not stated), the double positive events was found to be 6.9% (at 7.7 µM) and 21.5% under setting [1]. Besides, the percent response (vesicle binding) under setting [1] was 190% (inactive) and the percent response (vesicle binding) (response, at 7.7 µM) is 189%.
For `COc1ccccc1NS(=O)(=O)c1cc(NC(=O)CNC(=O)c2cc(C)cc(C)c2)ccc1C` the same measures were 21%, 0.9%, 39.6% (active) and 218%.
The corresponding values for `CCOC(=O)c1sc(NC(=O)CSc2ncn[nH]2)c(C#N)c1C` are 36.7%, 26.4%, 617% (inactive) and 394%.
The corresponding values for `Cc1ccccc1/C(N)=N/OC(=O)c1cccs1` are 12.4%, 17.9%, 190% (inactive) and 217%.
As to `COc1cc(CC(=O)OCC(=O)NCc2ccc(C)cc2)cc(OC)c1OC`, the double positive events is, setting by setting: (at 7.7 µM) 12.7%; under setting [1], 21.2%. In addition, the percent response (vesicle binding) runs as follows: under setting [1], 138% (inactive); (response, at 7.7 µM) 165%.
The corresponding values for `O=C(c1c[nH]c2ccccc12)N1CCN(Cc2ccccc2)CC1` are 13.7%, 10.6%, 47.9% (inactive) and 181%.
For `Cc1ccc(C(C)n2cc(C(=O)NCCN3CCN(C)CC3)nn2)cc1` (configuration not stated) the same measures were 11.2%, 1.8%, 36.8% (active) and 155%.
On to `CC(=O)Nc1ccccc1OC(C)C(=O)NC(C)c1ccc(F)cc1` (configuration not stated), for which the double positive events is, setting by setting: (at 7.7 µM) 9.2%; under setting [1], 9%. Besides, the percent response (vesicle binding) under setting [1] was 114% (inactive) and the percent response (vesicle binding) (response, at 7.7 µM) worked out at 420%.
The corresponding values for `CN(Cc1ccccc1)C(=O)c1ccc(NC(=O)Cc2cccc(NC(=O)C3CCCN(C(=O)C4CCC4)C3)c2)cc1` (configuration not stated) are 7.8%, 4.3%, 54.8% (active) and 219%.
The corresponding values for `O=C(Nc1ccccc1C(=O)OCC(=O)c1c[nH]c2ccccc12)c1ccco1` are 19.2%, 23.2%, 289% (inactive) and 174%.
The corresponding values for `COc1ccc(NCC(O)Cn2c(C)c(C)c3ccccc32)cc1` (configuration not stated) are 11.5%, 16.3%, 63.6% (inactive) and 101%.
With `CCOC(=O)C1CCCN(c2cc(=O)n(-c3ccccc3Cl)c(=O)[nH]2)C1` (configuration not stated), the double positive events is, setting by setting: (at 7.7 µM) 10.2%; under setting [1], 2.3%. For the same compound, the percent response (vesicle binding) runs as follows: under setting [1], 18.2% (active); (response, at 7.7 µM) 131%.
Turning to `O=C(NC(=S)NCc1ccco1)c1ccc(Br)cc1`, the double positive events is 18.8% (at 7.7 µM) and 5.9% under setting [1]. Further, the percent response (vesicle binding) under setting [1] is 52.9% (active) and the percent response (vesicle binding) (response, at 7.7 µM) was found to be 186%.
Compound `OC[C@H]1O[C@@H](Oc2ccc3cc(Br)ccc3c2)[C@H](O)[C@@H](O)[C@H]1O` yielded a double positive events (at 7.7 µM) of 14.4% and a double positive events under setting [1] of 27.5%. In addition, the percent response (vesicle binding) is 389% (inactive) under setting [1] and 493% (response, at 7.7 µM).
The corresponding values for `CC(C)NC(=O)NC(=O)COC(=O)c1ccc(F)cc1F` are 29.2%, 19.1%, 385% (inactive) and 423%.
As to `O=C(Nc1nc2ccccc2n1CCN1CCOCC1)c1ccc(Cn2cc([N+](=O)[O-])cn2)o1`, the double positive events came to 23.6% (at 7.7 µM) and 23.8% under setting [1]. The percent response (vesicle binding) was 145% (inactive) under setting [1] and 260% (response, at 7.7 µM).
Take `COc1ccc(F)c(CN2CCC(n3nccc3NC(=O)C3CCOC3)CC2)c1` (configuration not stated): the double positive events runs as follows: (at 7.7 µM) 29.1%; under setting [1], 10.9%. The percent response (vesicle binding) under setting [1] is 235% (inactive) and the percent response (vesicle binding) (response, at 7.7 µM) amounted to 538%.
For `COC(=O)c1ccc(OC(=O)CS(=O)c2ccccc2[N+](=O)[O-])cc1` (configuration not stated) the same measures were 15%, 3.4%, 143% (inactive) and 395%.
Take `O=c1[nH]c(CN(CCc2ccccc2)S(=O)(=O)c2ccc(Cl)cc2)nc2ccccc12`: the double positive events is 9.5% (at 7.7 µM) and 16.7% under setting [1]. The percent response (vesicle binding) reads like this: under setting [1], 208% (inactive); (response, at 7.7 µM) 239%.
For `CCOc1ccccc1NC(=O)CN(c1ccc(C)cc1)S(=O)(=O)c1c(C)noc1C` the same measures were 30.1%, 16.7%, 129% (inactive) and 502%.
Consider `COc1ccc(S(=O)(=O)N2CCCC2C(=O)Nc2ccc(C(C)=O)cc2)cc1` (configuration not stated), for which the double positive events came to 6.8% (at 7.7 µM) and 18.3% under setting [1]. The percent response (vesicle binding) was 384% (inactive) under setting [1] and 406% (response, at 7.7 µM).
